Measured values from PubChem BioAssay.
Results with a measured potency or affinity are listed apart. Activity calls are given as the source filed them. The limit is not given here; nearly all actives have IC50 up to about 0.98 µM.

Biological target: Calcium-dependent protein kinase 1 (Plasmodium falciparum (isolate 3D7)) (UniProt P62344)
Assay: PfCDPK1 kinase inhibitors, biochemical, TCAMS library (AID 1159585);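 also: inhibitors leave more ATP so luminescence rises with inhibition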
Conditions: recombinant PfCDPK1, Kinase-Glo ATP depletion luminescence

Chain of Calcium-dependent protein kinase 1 (Plasmodium falciparum (isolate 3D7)) (P62344 whole entry, looked up): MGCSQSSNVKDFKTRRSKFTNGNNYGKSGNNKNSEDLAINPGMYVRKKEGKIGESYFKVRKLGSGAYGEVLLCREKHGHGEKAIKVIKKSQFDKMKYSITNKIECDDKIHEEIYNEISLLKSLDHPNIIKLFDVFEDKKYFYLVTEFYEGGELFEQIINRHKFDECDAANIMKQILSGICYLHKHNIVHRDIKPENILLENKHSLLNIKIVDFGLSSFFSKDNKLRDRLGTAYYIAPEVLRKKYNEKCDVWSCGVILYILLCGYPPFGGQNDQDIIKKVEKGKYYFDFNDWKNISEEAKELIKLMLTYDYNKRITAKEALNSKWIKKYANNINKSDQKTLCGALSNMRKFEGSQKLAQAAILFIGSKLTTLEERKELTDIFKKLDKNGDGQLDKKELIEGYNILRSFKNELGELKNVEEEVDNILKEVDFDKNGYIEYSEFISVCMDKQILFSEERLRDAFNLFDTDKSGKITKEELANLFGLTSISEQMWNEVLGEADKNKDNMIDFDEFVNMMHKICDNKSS

outcome, inactive:
Cc1nnsc1C(=O)Nc1ccc(-c2ccc(-c3nc4c(C)cccc4[nH]3)s2)cc1
O=C([C@@H]1CCCCN1c1ccc([N+](=O)[O-])c2ccccc12)N1CCN(c2ncccn2)CC1
O=C(/C=C/c1ccc(Cl)c(Cl)c1)NCCCCCN1CCCN(C(=S)Nc2cccc(Cl)c2)CC1
O=C(Nc1cccc(-c2cccc(-c3nc4ccc(C(F)(F)F)cc4[nH]3)c2)c1)c1csnn1
Cc1cc(CN2C(=O)C(c3ccccc3)(c3ccccc3)N=C2N)c(C(F)(F)F)o1
COc1ccc(-c2ccc(NC(=O)c3ccccc3)cc2)cc1CN1CCCN(C)CC1
COc1ccc2nccc(N3C[C@H]4C[C@@H]3CN4CCNCc3ccc4c(n3)NC(=O)CS4)c2n1
COc1ccc2ncc(OC)c(CCN3CC[C@@H](NCc4ccc5c(n4)NC(=O)CS5)[C@H](O)C3)c2n1
Cn1cncc1C(=O)Nc1cccc(-c2ccc(-c3nc4ccc(C(F)(F)F)cc4[nH]3)cc2)c1
Cc1c(-c2cccc(CNCCc3ccc(Cl)cc3)c2)cnc(N)c1C
O=C(N[C@@H](Cc1ccccc1)C(=O)O)c1cc(-c2ccc(F)cc2)no1 (tested in a mixture with another compound)
O=C(NCCCCCN1CCC(c2c[nH]c3ccccc23)CC1)Nc1cccc(I)c1
O=C(Nc1ccc(N2CCCCC2)c(Cl)c1)c1ccco1
CC(C)C(C(=O)Nc1ccc2c(c1)OCO2)c1ccc(Cl)cc1 (stereo not given)
CC(C)c1ncc(-c2ccncc2)c(C2CCC(CNC(=O)c3ccncc3)CC2)n1 (stereo not given)
O=S(=O)(NCCN1CCCC1)c1cccc(-c2cccc(CNCc3ccc(F)cc3)c2)c1
CCCC(C)NC(=O)c1cnn(-c2ccc(C(C)(C)C)cc2)c1OCc1ccc(Br)cc1 (stereo not given)
COC(=O)c1cccc(CNCc2cccc(-c3cccc(-c4nc5ccc(F)cc5[nH]4)c3)c2)c1
CCCCCN1CCC(NS(=O)(=O)c2cccc(C(=O)Nc3cccc(C(F)(F)F)c3)c2)C1 (stereo not given)
CCNc1cc(C(=O)N[C@@H](Cc2ccccc2)[C@H](O)CNC2(CCC(C)C)CC2)cc(N2CCCCS2(=O)=O)c1
COc1cc2nc(NC3CCN(Cc4ccccc4)CC3)nc(N)c2cc1OC
CCN(CC)CCCNc1ncc2c(-c3ccc(NC(=O)Nc4cc(C(F)(F)F)ccc4F)c(F)c3)nn(C)c2n1
CN(C)CCOc1cc(NC(=O)Nc2ccc(Oc3ccccc3)cc2)ccc1I
COc1ccc(NC(=O)/C=C/c2ccc(-c3ccccc3)cc2)cc1N1CCN(C)CC1
CCc1c[nH]c2c(N3CCCS3(=O)=O)cc(C(=O)N[C@@H](Cc3ccccc3)[C@H](O)CNC(C)(C)CCCC(C)C)cc12
O[C@H]1[C@H](OCc2ccc(-c3ccccc3)cc2)CC[C@@H]1N1CCCCC1
Cc1ccc(NC(=O)c2ccc(CN3CCCN(Cc4cccc(O)c4)CC3)cc2)cc1F
CCNc1cc(C(=O)N[C@@H](Cc2ccccc2)[C@H](O)CNC2CCC(C(C)(C)C)CC2)cc(N2CCCC2=O)c1 (stereo not given in full)
OC(COCc1ccc(-c2ccccc2)cc1)CN1CCCCC1 (stereo not given)
Nc1ccc2nc(C=Cc3ccc(Cl)cc3)[nH]c2c1
CC(C)NCc1cccc(-c2ccc(NC(=O)c3ccc(F)cc3)cc2)c1
CN(CCCc1c[nH]c2ccccc12)CCC1CCC(NC(=O)/C=C/c2ccc(Cl)c(Cl)c2)CC1 (stereo not given)
Cc1c(-c2cccc(C(C)(C)NCCCN3CCCCC3)c2)cnc(N)c1C
CC(CN(C)C)C(=O)Nc1cccc(-c2cccc(-c3nc4ccccc4[nH]3)c2)c1 (stereo not given)
O=[N+]([O-])c1cccc(CNCC2CCN(Cc3ccc(Cl)c(Cl)c3)CC2)c1
NC(N)=NCCCN(Cc1ccccc1)c1ccccc1
Cc1cc(=O)c(-c2ccc(OCc3ccc(OC(F)(F)F)cc3)cc2)c(C)[nH]1
CC(C)CNCc1cccc(-c2cccc(CN(CCCN3CCN(C)CC3)C(=O)NC3CCCCC3)c2)c1
CC(C)c1ccc(S(=O)(=O)Nc2cccc(CCN3CCC(N4CCCCC4)CC3)c2)cc1
O=C1Nc2cccc3c2C1(CCCCN1CCC(c2c[nH]c4cc(C(F)(F)F)ccc24)CC1)CCC3 (stereo not given)
